From ChEMBL document CHEMBL1961873, “Compounds: GSK PKIS; Assays: Nanosyn kinase panel” (2012)

How the values were obtained:
[1] = target: 5'-AMP-activated protein kinase catalytic subunit alpha-2 (Homo sapiens) (UniProt P54646); conditions: at 1 µM
[2] = target: T1, NUAK family SNF1-like kinase 1 (Homo sapiens) (UniProt O60285); conditions: at 0.1 µM
T1 sequence (whole entry): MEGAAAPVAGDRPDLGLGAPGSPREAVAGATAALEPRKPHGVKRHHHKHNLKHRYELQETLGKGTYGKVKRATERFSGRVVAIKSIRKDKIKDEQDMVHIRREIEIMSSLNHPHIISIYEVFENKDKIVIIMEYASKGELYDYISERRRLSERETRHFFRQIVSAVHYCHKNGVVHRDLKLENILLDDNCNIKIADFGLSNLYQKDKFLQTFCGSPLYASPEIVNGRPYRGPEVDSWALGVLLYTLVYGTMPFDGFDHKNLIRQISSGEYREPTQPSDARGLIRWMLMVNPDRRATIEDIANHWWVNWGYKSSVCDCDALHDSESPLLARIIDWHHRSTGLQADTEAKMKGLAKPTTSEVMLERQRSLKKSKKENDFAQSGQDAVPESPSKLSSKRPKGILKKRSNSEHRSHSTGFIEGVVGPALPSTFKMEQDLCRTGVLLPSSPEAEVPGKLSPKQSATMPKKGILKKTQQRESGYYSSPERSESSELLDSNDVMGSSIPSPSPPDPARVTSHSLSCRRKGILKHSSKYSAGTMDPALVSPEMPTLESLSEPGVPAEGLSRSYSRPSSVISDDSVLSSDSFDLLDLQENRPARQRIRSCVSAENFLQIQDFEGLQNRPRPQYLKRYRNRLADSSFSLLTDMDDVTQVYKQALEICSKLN

[3] = target: T1, NUAK family SNF1-like kinase 1 (Homo sapiens); conditions: at 1 µM
[4] = target: T2, Serine/threonine-protein kinase BRSK1 (Homo sapiens) (UniProt Q8TDC3); conditions: at 0.1 µM
T2 sequence (whole entry): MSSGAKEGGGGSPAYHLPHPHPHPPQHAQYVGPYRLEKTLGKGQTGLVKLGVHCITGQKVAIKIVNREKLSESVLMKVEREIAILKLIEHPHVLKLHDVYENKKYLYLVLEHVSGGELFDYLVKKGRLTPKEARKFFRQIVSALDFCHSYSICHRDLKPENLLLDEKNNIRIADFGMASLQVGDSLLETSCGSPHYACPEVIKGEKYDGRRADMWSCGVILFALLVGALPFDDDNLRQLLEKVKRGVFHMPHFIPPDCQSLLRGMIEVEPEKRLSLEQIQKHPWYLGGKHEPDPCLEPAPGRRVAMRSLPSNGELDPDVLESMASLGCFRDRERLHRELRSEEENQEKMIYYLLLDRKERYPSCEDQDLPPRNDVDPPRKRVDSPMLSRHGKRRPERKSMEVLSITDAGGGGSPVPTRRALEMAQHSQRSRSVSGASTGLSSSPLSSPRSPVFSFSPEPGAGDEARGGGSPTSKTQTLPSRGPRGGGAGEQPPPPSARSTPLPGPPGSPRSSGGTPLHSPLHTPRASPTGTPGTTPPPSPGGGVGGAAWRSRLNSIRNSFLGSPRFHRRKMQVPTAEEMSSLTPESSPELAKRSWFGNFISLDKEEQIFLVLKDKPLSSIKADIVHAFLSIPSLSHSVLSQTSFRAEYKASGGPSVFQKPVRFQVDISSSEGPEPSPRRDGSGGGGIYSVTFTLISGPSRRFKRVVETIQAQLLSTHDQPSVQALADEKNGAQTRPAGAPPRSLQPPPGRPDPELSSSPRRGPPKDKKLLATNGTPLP

[5] = target: T2, Serine/threonine-protein kinase BRSK1 (Homo sapiens); conditions: at 1 µM
[6] = target: T3, Serine/threonine-protein kinase BRSK2 (Homo sapiens) (UniProt Q8IWQ3); conditions: at 0.1 µM
T3 sequence (whole entry): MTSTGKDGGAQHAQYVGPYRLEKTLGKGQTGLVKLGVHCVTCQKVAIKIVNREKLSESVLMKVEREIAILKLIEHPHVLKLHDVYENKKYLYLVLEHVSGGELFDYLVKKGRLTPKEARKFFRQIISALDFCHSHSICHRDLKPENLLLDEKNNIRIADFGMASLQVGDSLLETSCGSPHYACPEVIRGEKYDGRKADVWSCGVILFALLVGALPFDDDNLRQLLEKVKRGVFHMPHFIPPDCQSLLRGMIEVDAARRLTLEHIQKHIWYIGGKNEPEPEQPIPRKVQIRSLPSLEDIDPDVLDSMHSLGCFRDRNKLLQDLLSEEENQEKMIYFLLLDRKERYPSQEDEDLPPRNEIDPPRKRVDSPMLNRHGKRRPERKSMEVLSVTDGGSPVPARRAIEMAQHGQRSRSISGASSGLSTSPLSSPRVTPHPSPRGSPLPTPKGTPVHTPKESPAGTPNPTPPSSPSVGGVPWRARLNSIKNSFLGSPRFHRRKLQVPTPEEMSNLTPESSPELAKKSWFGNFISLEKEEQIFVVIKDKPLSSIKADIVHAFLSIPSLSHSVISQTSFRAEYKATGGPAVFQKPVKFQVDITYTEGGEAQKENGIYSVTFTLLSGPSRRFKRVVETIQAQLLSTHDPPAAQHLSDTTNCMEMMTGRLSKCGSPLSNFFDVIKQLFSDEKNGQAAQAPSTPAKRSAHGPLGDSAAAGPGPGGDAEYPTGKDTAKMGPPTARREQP

[7] = target: T3, Serine/threonine-protein kinase BRSK2 (Homo sapiens); conditions: at 1 µM
[8] = target: Calcium/calmodulin-dependent protein kinase type 1D (Homo sapiens) (UniProt Q8IU85); conditions: at 0.1 µM
Sequence of Calcium/calmodulin-dependent protein kinase type 1D (Homo sapiens) (Q8IU85 whole entry, looked up): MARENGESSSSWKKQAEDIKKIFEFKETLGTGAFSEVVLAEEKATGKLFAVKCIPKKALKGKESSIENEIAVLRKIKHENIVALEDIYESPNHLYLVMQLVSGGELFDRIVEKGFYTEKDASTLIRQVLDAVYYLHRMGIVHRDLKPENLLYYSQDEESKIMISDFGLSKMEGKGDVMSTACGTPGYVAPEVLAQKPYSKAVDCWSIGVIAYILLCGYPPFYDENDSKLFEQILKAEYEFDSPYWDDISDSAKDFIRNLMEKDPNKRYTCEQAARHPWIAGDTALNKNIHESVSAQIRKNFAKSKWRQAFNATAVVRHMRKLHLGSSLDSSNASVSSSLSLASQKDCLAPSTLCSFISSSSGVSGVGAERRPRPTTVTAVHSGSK

[9] = target: Calcium/calmodulin-dependent protein kinase type 1D (Homo sapiens) (UniProt Q8IU85); conditions: at 1 µM
[10] = target: Calcium/calmodulin-dependent protein kinase type II subunit alpha (Homo sapiens) (UniProt Q9UQM7); conditions: at 0.1 µM;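 note: reported values are averages (mean inhibition of CAMK2A)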
Sequence of Calcium/calmodulin-dependent protein kinase type II subunit alpha (Homo sapiens) (Q9UQM7 whole entry): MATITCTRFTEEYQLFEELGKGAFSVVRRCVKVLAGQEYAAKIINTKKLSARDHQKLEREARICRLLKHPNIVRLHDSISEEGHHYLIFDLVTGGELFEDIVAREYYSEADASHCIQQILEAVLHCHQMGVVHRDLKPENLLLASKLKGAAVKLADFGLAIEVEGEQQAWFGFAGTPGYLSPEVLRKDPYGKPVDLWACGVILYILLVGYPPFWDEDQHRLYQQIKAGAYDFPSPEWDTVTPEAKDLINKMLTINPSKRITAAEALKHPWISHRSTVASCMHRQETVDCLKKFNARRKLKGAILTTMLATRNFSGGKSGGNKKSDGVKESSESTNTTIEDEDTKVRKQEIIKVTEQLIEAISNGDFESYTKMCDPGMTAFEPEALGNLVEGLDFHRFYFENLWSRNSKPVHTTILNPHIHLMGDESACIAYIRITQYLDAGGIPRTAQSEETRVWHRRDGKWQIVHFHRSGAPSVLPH

Sequence of 5'-AMP-activated protein kinase catalytic subunit alpha-2 (Homo sapiens) (P54646 whole entry, looked up): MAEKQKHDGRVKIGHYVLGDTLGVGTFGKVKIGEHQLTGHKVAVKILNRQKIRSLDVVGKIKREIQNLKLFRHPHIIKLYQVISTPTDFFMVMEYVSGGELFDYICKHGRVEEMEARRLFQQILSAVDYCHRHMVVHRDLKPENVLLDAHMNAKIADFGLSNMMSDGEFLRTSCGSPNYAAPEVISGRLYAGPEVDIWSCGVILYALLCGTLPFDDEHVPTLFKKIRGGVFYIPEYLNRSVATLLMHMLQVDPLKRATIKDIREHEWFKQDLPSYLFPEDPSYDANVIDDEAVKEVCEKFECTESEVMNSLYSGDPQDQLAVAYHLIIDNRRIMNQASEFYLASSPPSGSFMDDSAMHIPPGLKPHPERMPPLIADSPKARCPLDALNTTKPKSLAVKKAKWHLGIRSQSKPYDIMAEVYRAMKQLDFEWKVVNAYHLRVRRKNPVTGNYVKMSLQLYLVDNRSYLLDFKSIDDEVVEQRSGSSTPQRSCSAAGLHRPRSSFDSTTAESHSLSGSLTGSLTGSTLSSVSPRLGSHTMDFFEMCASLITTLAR

Structure (SMILES) | inhibition [1] [%] | inhibition [2] [%] | inhibition [3] [%] | inhibition [4] [%] | inhibition [5] [%] | inhibition [6] [%] | inhibition [7] [%] | inhibition [8] [%] | inhibition [9] [%] | inhibition [10] [%]
CCn1c(-c2nonc2N)nc2c(C#CC(C)(C)O)ncc(OCC3CCNCC3)c21 | 16.1 | 6.78 | 37.2 | 0.32 | 6.72 | 2.53 | 10.8 | -0.03 | 0.97 | 3.5
CCn1c(-c2nonc2N)nc2c(C#CCN)ncc(OCCCN)c21 | 2.16 | 6.71 | 10.4 | 4.54 | 10.3 | 7.19 | 12.2 | -0.21 | -0.05 | -2.48
COc1cc(C=NNc2ncnc3c2cnn3Cc2ccccc2)ccc1O | -3.45 | 7.72 | 27.6 | -0.74 | 1.48 | 0.53 | 2.95 | 0.1 | 0.78 | -5
Nc1nonc1-c1nc2cnccc2n1C1CCCCC1 | 3.46 | 0.83 | 6.7 | -0.55 | 4.25 | 0.61 | 6.14 | 0.69 | 1.22 | -2.67
NC(=O)c1sc(-n2cnc3cc(C(F)(F)F)ccc32)cc1OCc1ccccc1Br | 4.05 | -0.04 | 2.91 | 1.16 | 3.25 | 2.43 | 8.5 | 0.11 | 1.53 | 2.4
Fc1ccc(-c2ncn(C3CCNCC3)c2-c2ccnc(Oc3ccccc3)n2)cc1 | -1.95 | -1.26 | 2.38 | -0.19 | -0.55 | 0.01 | 2.57 | -1.05 | 0.14 | -0.23
COc1cccc(-n2ncc3c(N/N=C/c4ccncc4)ncnc32)c1 | 7.87 | 16.1 | 54.6 | 11.2 | 52.5 | 18.6 | 60.1 | 0.07 | 2.43 | 4.53
CCn1c(-c2nonc2N)nc2c(C#CC(C)(C)O)ncc(OC[C@@H]3CCCN3)c21 | 4.25 | 6.58 | 34.4 | -0.75 | 1.83 | 0.98 | 1.11 | 0.27 | 0.84 | 1.28
NS(=O)(=O)c1ccc(-c2ccc3c(NC(=O)C4CC4)n[nH]c3c2)cc1 | 5.62 | 3.06 | 8.32 | 3.64 | 6.53 | 4.08 | 7.2 | -1.85 | 0.84 | 3.17
COc1cccc(COc2cc(-n3cnc4ccccc43)sc2C(N)=O)c1 | 1.39 | -2.73 | 8.04 | -0.43 | 5.63 | 0.26 | 4.17 | 0.91 | 0.38 | 0.37
NS(=O)(=O)c1ccc(N/C=C2\C(=O)Nc3ccc4ncsc4c32)cc1 | 42.8 | 59.2 | 69.1 | 17.6 | 53.1 | 33 | 62.4 | 0.05 | 0.92 | 2.56
COc1cc2c(cc1Nc1nc(Nc3ccsc3C(N)=O)c3cc[nH]c3n1)N(C(=O)CN(C)C)CCC2 | 2.09 | 1.84 | 1.85 | 0.07 | 1.57 | 0.73 | -0.28 | – | – | -4.48
Cc1cc(-c2ccco2)cc(C)c1/C=C/c1cncc(-c2nn[nH]n2)c1 | 2.58 | -1.33 | -1.37 | -0.09 | 1.13 | 0.76 | 0.62 | 0.45 | -0.49 | 1.37
CCn1c(-c2nonc2N)nc2c(C#CC(C)(C)O)nc(O[C@@H](CN)c3ccccc3)cc21 | 68.1 | 24.4 | 69.6 | 6.66 | 38.4 | 13.7 | 58.8 | 13.2 | 29.4 | -1.19
